Several values for one entry are separate records, joined by “and”; a condition that tells them apart may be missing. Identical values can stand only once. Inconclusive results are not listed. Some compounds were tested as several samples or in several runs, with calls that do not always agree. Activity calls are given as the source filed them. How the source made its calls, unless noted: active means hit-call score of the fitted dose curve at least 0.9, where 1 is the maximum; inconclusive means response in the unintended direction; inactive means score below 0.9.
Columns and labels:
[1] = biological target: Agonist Androgen Response Element (ARE), AR (gene 367) (UniProt P10275); assay: OT_AR_ARELUC_AG_1440: Odyssey Thera (OT) 24-hour CHO-K1 Luciferase Assay for Agonist Androgen Response Element (ARE) (AID 2283379)
Method in brief: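 Agonist mode, 24 h exposure in CHO-K1 ARE-luciferase cells; values reflect luminescence induction over vehicle.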

[2] = biological target: Estrogen receptor beta (Homo sapiens) (UniProt Q92731); assay: OT_ER_ERbERb_1440: Odyssey Thera (OT) 24-hour HEK293T Protein-Complementation Assay for Estrogen Receptor-beta/-beta Homodimer (AID 2283380);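 further: fluorescence gain from ER beta LBD homodimer complementation read by laser scanning cytometry; scored as signal increase over DMSO baseline for both agonists and antagonists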
Method in brief: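 Fluorescence increase, nuclear for agonists or whole-cell for antagonists, relative to DMSO vehicle, quantified by laser scanning cytometer after fixation and Draq5 staining. Readout from 24 h treatment of HEK293T cells carrying complementation-paired ER beta LBD (aa 310-547).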

[3] = biological target: Estrogen receptor (Homo sapiens) (UniProt P03372); assay: OT_ERa_GFPERaERE_0480: Odyssey Thera (OT) 8-hour HeLa Transcription Induction Assay for Estrogen Receptor (AID 2283381; active means hit-call score of the fitted dose curve at least 0.9, where 1 is the maximum; inactive means score below 0.9)
Method in brief: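 HeLa cells dosed with compound and imaged by fluorescence microscopy at 8 h; GFP induction from an ERE reporter quantified by high-content image analysis and fitted as gain of signal against DMSO baseline.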

[4] = biological target: Estrogen receptor (Homo sapiens) (UniProt P03372); assay: OT_ERa_GFPERaERE_0120: Odyssey Thera (OT) 2-hour HeLa Transcription Induction Assay for Estrogen Receptor (AID 2283382)
Method in brief: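 HeLa cells were dosed with test chemical and read 2 hours later for GFP-ERα/ERE-linked fluorescent protein induction by fluorescence microscopy. Gain-of-signal was fitted relative to DMSO baseline, quantified by high content image analysis.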

[5] = biological target: Bile acid receptor (Homo sapiens) (UniProt Q96RI1); assay: OT_FXR_FXRSRC1_0480: Odyssey Thera (OT) 8-hour HEK293T Protein-Complementation Assay for Farnesoid X receptor/SRC-1 Co-activator (AID 2283383)
Method in brief: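 HEK293T cells expressing FXR and SRC-1 fused to reporter fragments were dosed with compound for 8 h; fluorescence from the reconstituted reporter marked co-activator recruitment. Gain of signal was fitted against the DMSO baseline.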

[6] = biological target: Bile acid receptor (Homo sapiens) (UniProt Q96RI1); assay: OT_FXR_FXRSRC1_1440: Odyssey Thera (OT) 24-hour HEK293T Protein-Complementation Assay for Farnesoid X receptor/SRC-1 Co-activator (AID 2283384)
Method in brief: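 HEK293T cells were dosed with compound and read 24 h later by fluorescence intensity from protein-fragment complementation reporting FXR/SRC-1 co-activator interaction. Gain of signal was fitted relative to DMSO negative control as baseline.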

[7] = biological target: Retinoic acid receptor RXR-alpha (Homo sapiens) (UniProt P19793); assay: OT_NURR1_NURR1RXRa_1440: Odyssey Thera (OT) 24-hour HEK293T Protein Complementation Assay for Nurr1/retinoid X receptor (RXR) (AID 2283386)
Method in brief: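 HEK293T cells were dosed with compound and read 24 h later by fluorescence intensity in a protein-fragment complementation format, where Nurr1–RXRα interaction reconstitutes a split reporter. Activity was fitted as gain of signal relative to DMSO baseline.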

[8] = biological target: Peroxisome proliferator-activated receptor gamma (Homo sapiens) (UniProt P37231); assay: OT_PPARg_PPARgSRC1_0480: Odyssey Thera (OT) 8-hour Protein-Complementation Assay for Peroxisome Proliferator-activated Receptor Gamma / SRC-1 Co-activator (AID 2283387);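 further: nuclear to cytoplasmic split Venus YFP fluorescence ratio reporting PPARg SRC-1 interaction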
Method in brief: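 Split-YFP (IFP1/IFP2) PPARg/SRC-1 reporter, HEK293T, 37 °C, 5% CO2; 8 h compound; formaldehyde fix + Draq5; high-content imaging, N/C ratio, ≥350 cells/image, positive direction vs DMSO.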

[9] = biological target: Peroxisome proliferator-activated receptor gamma (Homo sapiens) (UniProt P37231); assay: OT_PPARg_PPARgSRC1_1440: Odyssey Thera (OT) 24-hour Protein-Complementation Assay for Peroxisome Proliferator-activated Receptor Gamma/ SRC-1 Co-activator (AID 2283388);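 further: nuclear to cytoplasmic ratio of reconstituted Venus YFP fluorescence in fixed imaged cells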
Method in brief: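 Readout is the 488 nm N/C fluorescence ratio from fixed, Draq5-stained HEK293T cells after 24 h compound exposure. Cells carried transiently transfected PPARg and SRC-1 fused to Venus fragments, transfected 48 h before treatment.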

[10] = biological target: Retinoic acid receptor RXR-alpha (Homo sapiens) (UniProt P19793); assay: OT_NURR1_NURR1RXRa_0480: Odyssey Thera (OT) 8-hour HEK293T Protein Complementation Assay for Nurr1/retinoid X receptor (RXR) (AID 2283385)
Method in brief: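 HEK293T cells expressing Nurr1 and RXRα fused to reporter fragments were dosed with compound for 8 hours. Complex formation was read as fluorescence intensity and analysed as gain of signal against DMSO as baseline.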

Measured: AC50

Chain of Bile acid receptor (Homo sapiens) (Q96RI1 whole entry, looked up, the tested form may be a part): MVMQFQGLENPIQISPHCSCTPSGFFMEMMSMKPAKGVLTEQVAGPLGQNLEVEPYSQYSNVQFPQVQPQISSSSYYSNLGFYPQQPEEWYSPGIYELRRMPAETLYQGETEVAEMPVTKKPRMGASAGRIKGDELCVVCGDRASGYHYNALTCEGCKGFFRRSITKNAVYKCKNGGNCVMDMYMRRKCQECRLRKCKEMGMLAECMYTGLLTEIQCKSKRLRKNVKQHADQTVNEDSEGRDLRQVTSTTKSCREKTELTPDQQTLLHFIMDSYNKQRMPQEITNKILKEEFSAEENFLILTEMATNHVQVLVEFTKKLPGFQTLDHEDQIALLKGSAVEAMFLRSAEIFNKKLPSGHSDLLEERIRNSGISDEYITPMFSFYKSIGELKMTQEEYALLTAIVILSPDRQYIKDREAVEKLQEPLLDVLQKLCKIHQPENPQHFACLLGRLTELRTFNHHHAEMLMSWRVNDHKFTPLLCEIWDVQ
Chain of Estrogen receptor (Homo sapiens) (P03372 whole entry, looked up): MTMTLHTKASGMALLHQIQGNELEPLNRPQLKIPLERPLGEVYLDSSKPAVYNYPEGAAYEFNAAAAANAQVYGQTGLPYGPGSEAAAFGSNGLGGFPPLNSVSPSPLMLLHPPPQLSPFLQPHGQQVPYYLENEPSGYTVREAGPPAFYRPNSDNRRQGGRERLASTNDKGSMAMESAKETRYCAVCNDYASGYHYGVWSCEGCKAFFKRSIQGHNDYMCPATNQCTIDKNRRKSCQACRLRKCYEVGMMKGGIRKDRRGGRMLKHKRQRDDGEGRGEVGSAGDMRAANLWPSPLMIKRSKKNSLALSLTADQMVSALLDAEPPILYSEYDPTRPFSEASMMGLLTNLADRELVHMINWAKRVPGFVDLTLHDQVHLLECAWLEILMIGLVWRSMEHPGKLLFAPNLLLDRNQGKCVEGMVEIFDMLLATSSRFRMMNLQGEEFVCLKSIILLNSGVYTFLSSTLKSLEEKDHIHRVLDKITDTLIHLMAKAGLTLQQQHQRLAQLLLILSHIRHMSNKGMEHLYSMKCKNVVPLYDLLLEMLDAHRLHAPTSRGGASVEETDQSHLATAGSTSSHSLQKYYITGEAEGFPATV
Chain of Retinoic acid receptor RXR-alpha (Homo sapiens) (P19793 whole entry, looked up, the tested form may be a part): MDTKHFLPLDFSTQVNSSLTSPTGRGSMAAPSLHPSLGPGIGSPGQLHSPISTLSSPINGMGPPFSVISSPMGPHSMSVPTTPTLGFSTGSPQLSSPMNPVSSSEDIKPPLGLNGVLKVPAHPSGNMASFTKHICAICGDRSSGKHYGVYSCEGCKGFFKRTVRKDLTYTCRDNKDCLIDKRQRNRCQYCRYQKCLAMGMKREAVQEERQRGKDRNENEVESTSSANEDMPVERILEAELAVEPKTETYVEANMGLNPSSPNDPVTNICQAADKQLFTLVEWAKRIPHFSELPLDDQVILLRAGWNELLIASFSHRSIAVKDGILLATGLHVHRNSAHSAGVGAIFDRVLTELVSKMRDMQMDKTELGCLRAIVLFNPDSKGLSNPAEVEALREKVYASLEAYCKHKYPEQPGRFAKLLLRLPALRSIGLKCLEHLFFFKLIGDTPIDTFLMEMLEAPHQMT
Chain of Peroxisome proliferator-activated receptor gamma (Homo sapiens) (P37231 whole entry, looked up, the tested form may be a part): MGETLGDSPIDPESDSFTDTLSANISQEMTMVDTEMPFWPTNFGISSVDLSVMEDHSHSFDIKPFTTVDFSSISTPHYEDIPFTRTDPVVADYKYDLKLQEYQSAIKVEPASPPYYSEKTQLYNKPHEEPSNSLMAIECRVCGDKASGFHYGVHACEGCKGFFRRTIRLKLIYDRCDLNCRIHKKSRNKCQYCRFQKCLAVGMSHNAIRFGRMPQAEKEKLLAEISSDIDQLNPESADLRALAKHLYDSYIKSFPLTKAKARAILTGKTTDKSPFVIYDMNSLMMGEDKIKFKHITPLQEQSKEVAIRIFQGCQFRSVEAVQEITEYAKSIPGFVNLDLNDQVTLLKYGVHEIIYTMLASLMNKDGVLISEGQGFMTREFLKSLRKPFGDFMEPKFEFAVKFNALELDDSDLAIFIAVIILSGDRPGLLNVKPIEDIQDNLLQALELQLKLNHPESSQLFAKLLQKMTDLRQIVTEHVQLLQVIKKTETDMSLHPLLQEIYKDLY
Chain of Agonist Androgen Response Element (ARE), AR (gene 367) (P10275 whole entry, looked up): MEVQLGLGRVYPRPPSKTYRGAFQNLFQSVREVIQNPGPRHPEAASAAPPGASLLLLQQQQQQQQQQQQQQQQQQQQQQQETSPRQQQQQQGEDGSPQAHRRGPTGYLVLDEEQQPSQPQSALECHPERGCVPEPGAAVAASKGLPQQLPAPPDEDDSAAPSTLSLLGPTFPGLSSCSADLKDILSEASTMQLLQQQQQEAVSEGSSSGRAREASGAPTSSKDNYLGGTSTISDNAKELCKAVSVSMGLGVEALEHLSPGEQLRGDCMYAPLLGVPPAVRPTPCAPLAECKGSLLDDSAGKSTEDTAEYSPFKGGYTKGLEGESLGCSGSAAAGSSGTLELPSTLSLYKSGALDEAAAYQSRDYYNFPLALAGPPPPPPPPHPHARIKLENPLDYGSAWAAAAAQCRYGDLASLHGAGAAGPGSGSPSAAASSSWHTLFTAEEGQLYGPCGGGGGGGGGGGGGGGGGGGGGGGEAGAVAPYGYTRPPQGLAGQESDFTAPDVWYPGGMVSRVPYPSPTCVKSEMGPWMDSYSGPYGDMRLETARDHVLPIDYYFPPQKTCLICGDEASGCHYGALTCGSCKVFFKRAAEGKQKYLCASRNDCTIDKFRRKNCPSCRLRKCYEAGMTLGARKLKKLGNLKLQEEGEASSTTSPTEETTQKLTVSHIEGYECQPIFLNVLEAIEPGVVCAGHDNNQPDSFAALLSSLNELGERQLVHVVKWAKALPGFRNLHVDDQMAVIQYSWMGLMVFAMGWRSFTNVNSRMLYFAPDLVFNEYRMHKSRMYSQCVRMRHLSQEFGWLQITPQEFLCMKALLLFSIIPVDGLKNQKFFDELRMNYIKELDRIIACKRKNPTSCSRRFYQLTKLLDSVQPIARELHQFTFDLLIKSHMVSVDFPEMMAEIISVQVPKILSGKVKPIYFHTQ
Chain of Estrogen receptor beta (Homo sapiens) (Q92731 whole entry, looked up, the tested form may be a part): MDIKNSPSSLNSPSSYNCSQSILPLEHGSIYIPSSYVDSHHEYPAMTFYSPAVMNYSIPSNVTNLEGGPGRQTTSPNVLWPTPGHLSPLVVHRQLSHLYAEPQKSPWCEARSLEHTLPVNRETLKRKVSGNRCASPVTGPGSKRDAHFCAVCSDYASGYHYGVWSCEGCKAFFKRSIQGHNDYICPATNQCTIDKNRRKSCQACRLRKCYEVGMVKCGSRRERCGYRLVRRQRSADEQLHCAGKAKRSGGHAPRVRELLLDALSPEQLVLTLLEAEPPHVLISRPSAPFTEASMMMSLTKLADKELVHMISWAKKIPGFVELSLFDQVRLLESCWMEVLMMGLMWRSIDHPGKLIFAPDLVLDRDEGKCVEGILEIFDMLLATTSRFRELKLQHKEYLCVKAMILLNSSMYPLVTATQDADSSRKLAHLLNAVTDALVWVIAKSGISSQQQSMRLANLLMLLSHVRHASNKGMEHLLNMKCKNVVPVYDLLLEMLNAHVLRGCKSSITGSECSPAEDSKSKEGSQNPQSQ

O=C(O)C1(C(=O)Nc2ccc(Cl)cc2Cl)CC1
active: [7] 50 µM
not listed: [10]
inactive: all other assays above

C[C@]12C[C@H](O)[C@H]3[C@@H](CCC4=CC(=O)CC[C@@]43C)[C@@H]1CC[C@@H]2C(=O)CO
active: [5] 32.3 µM | [6] 16.8 µM
inactive: [2] | [3] | [4] | [5] | [6] | [10] | [7] | [8] | [9]

C[C@]12CC[C@@H]3c4ccc(O)cc4C[C@@H](CCCCCCCCCS(=O)CCCC(F)(F)C(F)(F)F)[C@H]3[C@@H]1CC[C@@H]2O (some centres undefined)
inactive: [1] | [5] | [6] | [10] | [7] | [8] | [9]
active: [1] 548 nM

Cc1nn(C)c(Oc2ccccc2)c1C=NOCc1ccc(C(=O)OC(C)(C)C)cc1
active: [5] 7.14 µM | [6] 9.92 µM | [10] 11.3 µM | [7] 15.7 µM
inactive: [1] | [2] | [3] | [4] | [10] | [7] | [8] | [9]

CCCCOCCOCCOCc1cc2c(cc1CCC)OCO2
active: [5] 33.1 µM
not listed: [3] | [4]
inactive: all other assays above

CCOC(=O)c1ccc(O)cc1
inactive: [2] | [3] | [4] | [5] | [6] | [10] | [7]
active: [2] 28.6 µM and 25.9 µM and 32.9 µM

CCCCOC(=O)C(C)Oc1ccc(Oc2ccc(C(F)(F)F)cn2)cc1 (centres undefined)
active: [10] 65.1 µM
inactive: [2] | [3] | [4] | [5] | [6] | [10] | [7] | [8] | [9]

N#CSCSc1nc2ccccc2s1
active: [3] 88.1 µM | [7] 11.6 µM
not listed: [5] | [6]
inactive: all other assays above

CCN(Cc1c(F)cccc1Cl)c1c([N+](=O)[O-])cc(C(F)(F)F)cc1[N+](=O)[O-]
active: [3] 3.54 µM | [4] 6.39 µM
not listed: [1] | [6]
inactive: all other assays above

O=C(Nc1ccc([N+](=O)[O-])cc1Cl)c1cc(Cl)ccc1O
inactive: [2] | [3] | [4] | [10] | [7] | [8] | [9]
active: [5] 5.91 µM | [6] 1.21 µM | [10] 1.19 µM | [7] 1.45 µM

O=C(c1ccccc1)C1CCCCC1
inactive: [1] | [3] | [4] | [5] | [6] | [10] | [7] | [8] | [9]
active: [1] 527 nM

CSC(=O)c1cccc2nnsc12
not listed: [2] | [5] | [6]
inactive: all other assays above

CCCCOC(=O)[C@@H](C)Oc1ccc(Oc2ccc(C(F)(F)F)cn2)cc1
active: [4] 46.5 µM | [5] 58.9 µM
not listed: [1]
inactive: all other assays above

CCCOC(=O)c1ccc(C(=O)OCCC)nc1
active: [6] 13.2 µM
not listed: [10]
inactive: all other assays above

CC(C)CCCCCCc1ccc(O)cc1
inactive: [8] | [9]
active: [2] 1.2 µM and 1.06 µM and 1.25 µM | [3] 147 nM and 116 nM and 263 nM | [4] 273 nM and 120 nM and 248 nM | [5] 11.5 µM and 11.3 µM

O=C(c1ccc(O)cc1O)c1ccc(O)cc1O
active: [1] 722 nM and 29.3 µM | [2] 2.09 µM and 2.02 µM and 2.21 µM | [3] 2.11 µM and 2.15 µM and 2.89 µM | [4] 2.24 µM and 2.25 µM and 2.67 µM | [6] 50 µM and 28 µM
inactive: [1] | [5] | [10] | [7] | [8] | [9]

CCCN(CCC)C(=O)SCC
not listed: [5] | [6]
inactive: all other assays above

CCSC(=O)N(CC(C)C)CC(C)C
not listed: [5] | [6] | [10]
inactive: all other assays above

CC(C)(c1ccc(O)cc1)c1ccc(O)cc1
inactive: [1] | [10] | [7] | [8] | [9]

CC1(C)C(C=C(Cl)Cl)C1C(=O)OCc1cccc(Oc2ccccc2)c1 (centres undefined)
inactive: [1] | [3] | [4] | [10] | [7]

C#CCOC(=O)[C@@H](C)Oc1ccc(Oc2ncc(Cl)cc2F)cc1
not listed: [1]
inactive: all other assays above

CCN(CC)C(=O)c1cccc(C)c1
not listed: [1] | [6]
inactive: all other assays above

CCOC(=O)COc1cc(-n2ncc(C(F)(F)F)c(C)c2=O)c(F)cc1Cl
not listed: [5] | [6]
inactive: all other assays above

c1ccc2[nH]c(-c3cscn3)nc2c1
not listed: [7] | [10]
inactive: all other assays above

CCCN(CCC)c1c([N+](=O)[O-])cc(C(F)(F)F)c(N)c1[N+](=O)[O-]
inactive: [2] | [8] | [9]
active: [3] 1.3 µM | [4] 0.895 µM | [5] 56.9 µM | [6] 50 µM | [10] 32.7 µM and 55.6 µM | [7] 35.9 µM and 34.9 µM

COC(=O)CSc1cc(N=c2sc(=O)n3n2CCCC3)c(F)cc1Cl
not listed: [3] | [4] | [6]
inactive: all other assays above

CCOC(=O)C(C)Oc1ccc(Oc2cnc3cc(Cl)ccc3n2)cc1 (centres undefined)
active: [5] 43 µM
not listed: [1] | [2]
inactive: all other assays above

C#C[C@]1(O)CC[C@H]2[C@@H]3CCC4=CC(=O)CC[C@@H]4[C@H]3CC[C@@]21CC
inactive: [3] | [4] | [10] | [7] | [8] | [9]
active: [3] 15.1 µM and 8.91 µM | [4] 12.1 µM and 46.1 µM and 5.67 µM

C=CCOC(Cn1ccnc1)c1ccc(Cl)cc1Cl (centres undefined)
inactive: [8] | [9]
active: [2] 60.6 µM | [10] 58.3 µM and 85.7 µM | [7] 78.5 µM and 79 µM

CCCCCOC(=O)COc1cc(N2C(=O)C3=C(CCCC3)C2=O)c(F)cc1Cl
not listed: [1] | [5] | [6]
inactive: all other assays above

CCCCC(CC)CN1C(=O)C2C3C=CC(C3)C2C1=O (centres undefined)
not listed: [1] | [5] | [6]
inactive: all other assays above

S=C(S)NCCNC(=S)S.[Mn+2].[S-]C([S-])=NCCN=C([S-])[S-].[Zn+2]
active: [7] 40.2 µM [middle of 4 runs]
inactive: [2] | [10] | [7] | [8] | [9]

COC(=O)c1ccc(I)cc1S(=O)(=O)NC(=O)Nc1nc(C)nc(OC)n1
inactive: [2] | [7] | [8] | [9]

Oc1ccc(C(c2ccc(O)cc2)C(Cl)(Cl)Cl)cc1
inactive: [7] | [8] | [9]

CCOC(=O)C(C)Oc1ccc(Oc2nc3ccc(Cl)cc3o2)cc1 (centres undefined)
inactive: [2] | [6] | [10] | [7] | [8] | [9]
active: [5] 35.9 µM | [10] 78.9 µM

N[C@@H](Cc1cc(I)c(Oc2ccc(O)c(I)c2)c(I)c1)C(=O)O
inactive: [3] | [4] | [8] | [9]

CN(C)C(=O)Nc1ccc(Cl)c(Cl)c1
inactive: [3] | [4] | [10] | [7] | [8] | [9]

S=C([S-])NCCNC(=S)[S-].[Mn+2]
inactive: [2] | [10] | [7] | [8] | [9]
active: [7] 69.5 µM

CCCOC(=O)NCCCN(C)C
inactive: [10] | [7] | [8] | [9]

CC(=O)[C@H]1CC[C@H]2[C@@H]3CCC4=CC(=O)CC[C@]4(C)[C@H]3CC[C@]12C
not listed: [1] | [5] | [6]
inactive: all other assays above

CC(=O)S[C@@H]1CC2=CC(=O)CC[C@]2(C)[C@H]2CC[C@@]3(C)[C@@H](CC[C@@]34CCC(=O)O4)[C@H]12
not listed: [1] | [5] | [6]
inactive: all other assays above
